Experimental data as given in PubChem BioAssay AID1234 (University of Pittsburgh Molecular Library Screening Center, 2008).
This is one part of the list. Activity calls are given as the source filed them.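 How the source made its calls: active means EC50 under a set limit for hydrogen peroxide production with the reducing agent DTT present; inactive means the rest.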

Test: compounds producing H2O2 with reducing agent – biochemical, 10-point concentration response, NIH library profiling, artefact control for MLSCN library redox annotation, dose response (AID 1234)
Conditions: DTT-dependent redox cycling H2O2, phenol red-HRP absorbance; activation: H2O2 generation, at 50 µM, stronger effect = higher value

CCOC(=O)c1c(C)[nH]c2c1-c1ccccc1C(=O)C2=O
EC50: 430 nM (active)
activation: 129%
